{
  "source": "PubChem BioAssay AID504369",
  "about": "(National Center for Advancing Translational Sciences (NCATS), 2011)",
  "note": "Unmarked numbers belong to inactive results. The rule behind the calls is not given here.",
  "data": [
    {"experiment": "Counterscreen for Identifying a Potential Treatment of Ataxia-Telangiectasia: SAR for Probe", "details": "cell-free AlphaLISA pKAP1 detection artifact counterscreen; series mostly up to 154 µM; activity change: at the top concentration", "from_the_text": "NIH Chemical Genomics Center [NCGC] NIH Molecular Libraries Probe Centers Network [MLPCN] MLPCN Grant: MH089030-01 Assay Submitter (PI): Wei Zheng and Yosef Shiloh Ataxia-telangiectasia (A-T) is a devastating and progressive disease for which, there is no cure. Although A-T is a multisystem disease, it is stereotyped characterized by its neurological symptoms such as truncal ataxia, due to cerebellar cortical degeneration of the Purkinje and granule cells. Other symptoms of A-T are telangiectasias (dilated blood vessels), primary immunodeficiency, marked sensitivity to ionizing radiation (IR), chromosomal instability and predisposition to cancer. The underlying genetic cause of A-T is null mutations in the ATM (A-T mutated) gene. ATM is a nuclear serine/threonine kinase that functions as a master regulator of the cellular responses to double strand breaks (DSBs) in the DNA. Upon activation by DSBs, ATM phosphorylates a plethora of downstream targets, including KAP-1 on Ser82452. […] To screen for small molecules that will compensate for the loss of ATM in cells derived from A-T patients, we monitored KAP-1 phosphorylation as a readout for ATM-like activity using an AlphaLISA assay.\nqHTS Assay Protocol: 1. […] Readout, EnVision, EnVision plate reader. […] EnVision protocol for 1536-well AlphaScreen read (30ms excitation, 100ms read), about 10 min/plate. […]", "units": {"activity change": "%"}, "values": [
      {"smiles": "CC(=O)c1c(O)c(C)c(O)c(Cc2c(O)c3c(c(C(=O)/C=C/c4ccccc4)c2O)OC(C)(C)C=C3)c1O", "activity change": 13.5}
    ]}
  ]
}
